The values below come from PubChem BioAssay.

The source made the active and inactive calls. Unless noted, no rule for the calls is given here.

Experiment [1] can be described thus: compounds binding Alexa647 anti-His antibody – biochemical, small-molecule microarray, 635 nm fluorescence, artefact control for SMM control protein annotation, primary screen (AID 1128).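 Also: score merges feature fluorescence with signal-to-noise for each printed compound spot.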 The conditions noted are these: higher = more signal.
Experiment [2] relates to Human papillomavirus type 1a E7 protein (residues 1-88). The experiment in a line: HPV1a E7 small-molecule binders, primary screen, biochemical, small-molecule microarray, residues 1-88, 635 nm (AID 1129). The conditions noted are these: small-molecule microarray binding, fluorescence 635 nm; higher = more signal.
In experiment [3] the target is Focal adhesion kinase 1 (Homo sapiens) (UniProt Q05397). As to the kind of experiment: PTK2 protein binding on printed compound slides – biochemical, small-molecule microarray, 635/667 nm fluorescence, BSA, DTT, primary screen (AID 1130).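 Also: composite of spot emission at 667 nm and signal to noise over triplicate slides.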 The conditions noted are these: 635 nm fluorescence, higher = more signal.
Chain of Focal adhesion kinase 1 (Homo sapiens) (Q05397 whole entry, looked up): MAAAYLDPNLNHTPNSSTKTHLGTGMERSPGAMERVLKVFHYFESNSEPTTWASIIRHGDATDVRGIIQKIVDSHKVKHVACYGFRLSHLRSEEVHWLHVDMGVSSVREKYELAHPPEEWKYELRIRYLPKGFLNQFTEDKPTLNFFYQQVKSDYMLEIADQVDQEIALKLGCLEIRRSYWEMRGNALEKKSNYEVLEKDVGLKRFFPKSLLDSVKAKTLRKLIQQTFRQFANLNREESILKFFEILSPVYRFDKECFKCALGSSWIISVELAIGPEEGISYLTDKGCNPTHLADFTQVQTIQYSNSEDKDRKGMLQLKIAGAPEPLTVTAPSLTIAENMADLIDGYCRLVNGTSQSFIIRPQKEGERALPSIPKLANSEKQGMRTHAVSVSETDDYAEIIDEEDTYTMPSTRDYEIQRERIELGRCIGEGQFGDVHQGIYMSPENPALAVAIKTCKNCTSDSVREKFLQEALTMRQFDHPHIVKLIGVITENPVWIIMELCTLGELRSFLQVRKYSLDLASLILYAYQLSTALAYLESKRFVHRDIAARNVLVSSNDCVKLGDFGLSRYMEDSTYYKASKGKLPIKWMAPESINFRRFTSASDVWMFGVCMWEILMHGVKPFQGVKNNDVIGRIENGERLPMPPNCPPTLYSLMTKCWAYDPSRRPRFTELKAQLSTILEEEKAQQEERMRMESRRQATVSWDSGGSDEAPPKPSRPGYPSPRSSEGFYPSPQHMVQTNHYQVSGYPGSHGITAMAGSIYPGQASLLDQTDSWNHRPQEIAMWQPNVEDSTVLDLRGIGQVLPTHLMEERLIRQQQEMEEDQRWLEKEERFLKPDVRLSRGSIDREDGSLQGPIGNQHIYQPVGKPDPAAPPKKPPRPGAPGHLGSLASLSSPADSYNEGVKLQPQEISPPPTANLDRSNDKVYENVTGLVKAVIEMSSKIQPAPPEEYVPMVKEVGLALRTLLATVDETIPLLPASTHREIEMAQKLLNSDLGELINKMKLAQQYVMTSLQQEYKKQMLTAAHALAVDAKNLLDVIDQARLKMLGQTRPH
Experiment [4] has as its system Fibrinogen (Alexa647-labelled). As to the kind of experiment: Alexa647-fibrinogen binding to printed small molecules – biochemical, small-molecule microarray, 635/667 nm fluorescence, artefact control for SMM control-protein annotation, profiling panel (AID 1131).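 Also: z-score merges 667 nm fluorescence with per-spot signal-to-noise over triplicate slides.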 To be noted: fibrinogen-A647 binding fluorescence, higher = more signal.
Experiment [5] has as its target Follistatin (Homo sapiens) (UniProt P19883). The experiment in a line: FST protein binding to printed compounds – biochemical, small-molecule microarray, 635/667 nm fluorescence, primary screen (AID 1132). The conditions noted are these: 635 nm fluorescence, higher = more signal.
Experiment [6] deals with Fibroblast growth factor 2 (Homo sapiens) (UniProt P09038). The experiment in a line: basic fibroblast growth factor binding to printed compounds – biochemical, small-molecule microarray, 635/667 nm fluorescence, primary screen (AID 1133). The conditions noted are these: FGF2, fluorescence 635/667, higher = more signal.
Chain of Fibroblast growth factor 2 (Homo sapiens) (P09038 whole entry, looked up): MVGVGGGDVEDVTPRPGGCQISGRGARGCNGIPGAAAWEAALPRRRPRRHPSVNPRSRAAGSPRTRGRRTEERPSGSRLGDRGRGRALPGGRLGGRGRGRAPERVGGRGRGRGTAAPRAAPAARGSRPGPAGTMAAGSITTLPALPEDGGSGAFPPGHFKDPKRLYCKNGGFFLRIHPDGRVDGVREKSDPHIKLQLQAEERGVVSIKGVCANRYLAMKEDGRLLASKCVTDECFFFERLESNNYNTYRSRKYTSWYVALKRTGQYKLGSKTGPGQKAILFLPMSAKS
A short description of experiment [7]: JC-1 mitochondrial potential readout, lung cancer cells – cell-based, A549, JC-1 fluorescence, basal, 24 h, 100 nL, profiling panel (AID 1138).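 Also: A549 lung adenocarcinoma cells under basal conditions with no added stimulus; test concentration not given here.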 The conditions noted are these: higher = more signal.
The subject of experiment [8] is Lefty1. The experiment in a line: Lefty1 protein binding to printed compounds – biochemical, small-molecule microarray, 635/667 nm fluorescence, primary screen (AID 1139). To be noted: fluorescence 635/667, higher = more signal.
Experiment [9] relates to wheat germ agglutinin (Triticum aestivum), Alexa647-labelled. The experiment in a line: Alexa647-WGA lectin binding to printed small molecules – biochemical, small-molecule microarray, 635/667 nm fluorescence, artefact control for SMM control-protein annotation, profiling panel (AID 1140).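 Also: score merges 667 nm feature emission with signal to noise over triplicate slides.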 To be noted: WGA-A647 binding, 635 nm fluorescence, higher = more signal.
Experiment [10] addresses Luciferin 4-monooxygenase (Photinus pyralis) (UniProt P08659). The experiment in a line: inhibition of purified Photinus pyralis luciferase – biochemical, luminescence, purified enzyme, 2006 set, primary screen (AID 1141).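 Also: cell-free assay with purified firefly luciferase at 100 ng per well in PBS; test concentration not given here.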 To be noted: purified firefly luciferase, SteadyGlo luminescence, 30 min; higher = more signal, called active from +8 up or from −8 down.
For experiment [11], the system named is Wnt5a (protein binding on small-molecule microarray). The experiment in a line: small molecules binding Wnt5a protein – biophysical, small-molecule microarray, 635/667 nm fluorescence, primary screen (AID 1142).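 Also: fluorescence read at 667 nm with signal to noise per printed feature.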 To be noted: 635 nm fluorescence, higher = more signal.
Experiment [12] can be described thus: ATP-based viability of Huh7 replicon cells – cell-based, CellTiter-Glo luminescence, basal, 48 h, cytotoxicity control for HCV replication inhibitor project, primary screen (AID 1143).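 Also: Huh7 hepatoma cells carrying a hepatitis C replication reporter with no stimulus; test concentration not given here.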 The conditions noted are these: higher = more signal, called active from +8 up or from −8 down.
Experiment [13] is described as follows: Pseudomonas biofilm growth suppression – PAO1 strain, BacTiter-Glo luminescence, LB-PBS, primary screen (AID 1144). To be noted: P. aeruginosa PAO1 biofilm, 12 h, higher = more signal.
The nature of experiment [14]: basal CRE-LacZ reporter activity in PC12 – cell-based, unstimulated, primary screen (AID 1145). To be noted: no forskolin, luminescence, 4.5 h, higher = more signal, called active from +8 up or from −8 down.
The nature of experiment [15]: forskolin-driven CRE-LacZ activity in PC12 – cell-based, CRE-LacZ reporter, forskolin-stimulated, primary screen (AID 1146).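 Also: PC12 cells with 6xCRE LacZ reporter stimulated by forskolin 10 µM; beta-galactosidase reporter signal reflecting CREB driven transcription.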 The conditions noted are these: luminescence, 4.5 h, higher = more signal, called active from +8 up or from −8 down.
In experiment [16] the target is Streptavidin (Streptomyces avidinii) (UniProt P22629). As to the kind of experiment: compounds binding control protein streptavidin – biophysical, small-molecule microarray, 635/667 nm fluorescence, artefact control for SMM compound annotation, primary screen (AID 1147).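 Also: signal reflects streptavidin binding to arrayed compounds as a control protein.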 To be noted: higher = more signal.
Chain of Streptavidin (Streptomyces avidinii) (P22629 whole entry, looked up): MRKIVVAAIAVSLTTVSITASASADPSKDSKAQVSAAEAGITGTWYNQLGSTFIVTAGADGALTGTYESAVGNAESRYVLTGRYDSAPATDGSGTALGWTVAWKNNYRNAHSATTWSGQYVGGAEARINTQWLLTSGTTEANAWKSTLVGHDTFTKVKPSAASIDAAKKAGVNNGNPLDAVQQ
Experiment [17] can be described thus: probe aInhba binding on compound microarray – biochemical, small-molecule microarray, 635/667 nm fluorescence, primary screen (AID 1148).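 Also: score merges 667nm spot fluorescence with signal-to-noise for antibody binding to printed compounds.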 To be noted: higher = more signal.
Experiment [18] addresses Torsin-1A (Homo sapiens) (UniProt O14656). The experiment in a line: TOR1A wild-type binding on microarray – cell lysate, small-molecule microarray, lysate, 635/667 nm, primary screen (AID 1149). The conditions noted are these: COS7 hTOR1A-WT lysate, 635 nm fluorescence, higher = more signal.
Experiment [19] shares this target. As to the kind of experiment: torsin A mutant lysate binding on microarrays – cell lysate, small-molecule microarray, COS7 lysate, 635/667 nm fluorescence, primary screen (AID 1150).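 Also: score pools 667 nm emission and signal to noise measuring lysate protein binding.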 The conditions noted are these: COS7 hTOR1A mutant lysate, 635 nm fluorescence, higher = more signal.
Experiment [20] has as its system Sonic hedgehog protein (Shh). The experiment in a line: Sonic hedgehog microarray binding compounds – biochemical, small-molecule microarray, 635/667 nm fluorescence, primary screen (AID 1151).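 Also: Shh protein binding to compounds spotted on small-molecule microarray slides; score combines spot fluorescence intensity with signal-to-noise across triplicate slides.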 To be noted: 635 nm fluorescence, higher = more signal.

Chain of Torsin-1A (Homo sapiens) (O14656 whole entry, looked up): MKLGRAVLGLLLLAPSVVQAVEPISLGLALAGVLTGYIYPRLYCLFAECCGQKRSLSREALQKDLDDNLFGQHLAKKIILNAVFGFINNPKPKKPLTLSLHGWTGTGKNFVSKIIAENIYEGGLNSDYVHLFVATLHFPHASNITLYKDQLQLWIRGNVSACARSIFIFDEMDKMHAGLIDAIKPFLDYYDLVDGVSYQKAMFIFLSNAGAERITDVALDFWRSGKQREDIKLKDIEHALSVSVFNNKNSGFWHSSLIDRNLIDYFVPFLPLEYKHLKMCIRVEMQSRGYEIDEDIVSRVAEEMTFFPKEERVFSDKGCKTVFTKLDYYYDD
Chain of Follistatin (Homo sapiens) (P19883 whole entry, looked up): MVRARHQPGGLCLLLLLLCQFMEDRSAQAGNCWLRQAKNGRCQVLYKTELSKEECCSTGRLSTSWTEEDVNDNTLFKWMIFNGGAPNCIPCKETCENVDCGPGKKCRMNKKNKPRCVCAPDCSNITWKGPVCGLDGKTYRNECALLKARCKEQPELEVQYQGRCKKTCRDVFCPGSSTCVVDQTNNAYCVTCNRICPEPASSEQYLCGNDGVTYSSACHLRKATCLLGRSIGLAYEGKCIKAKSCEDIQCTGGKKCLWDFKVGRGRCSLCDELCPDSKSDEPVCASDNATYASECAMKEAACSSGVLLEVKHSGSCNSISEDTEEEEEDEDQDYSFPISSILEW
Chain of Luciferin 4-monooxygenase (Photinus pyralis) (P08659 whole entry, looked up): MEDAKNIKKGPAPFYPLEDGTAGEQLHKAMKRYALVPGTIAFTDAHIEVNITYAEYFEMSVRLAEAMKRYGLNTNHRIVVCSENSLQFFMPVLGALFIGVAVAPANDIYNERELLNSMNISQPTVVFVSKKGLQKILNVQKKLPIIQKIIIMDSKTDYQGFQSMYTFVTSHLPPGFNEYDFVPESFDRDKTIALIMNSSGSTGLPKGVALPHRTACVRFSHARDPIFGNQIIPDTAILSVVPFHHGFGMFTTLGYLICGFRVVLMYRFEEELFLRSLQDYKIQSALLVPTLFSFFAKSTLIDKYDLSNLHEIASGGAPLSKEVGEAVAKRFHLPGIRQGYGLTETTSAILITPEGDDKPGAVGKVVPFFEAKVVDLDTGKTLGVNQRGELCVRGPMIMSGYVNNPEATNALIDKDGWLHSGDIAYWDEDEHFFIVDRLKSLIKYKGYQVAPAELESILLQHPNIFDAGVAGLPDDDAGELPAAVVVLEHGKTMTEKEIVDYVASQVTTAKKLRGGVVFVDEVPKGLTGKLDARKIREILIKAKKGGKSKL

For the molecule `COc1ccc(C(=O)Nc2ccc(CN3C(=O)[C@@]4(O[C@@H](CC(=O)N(CCO)Cc5ccccc5)[C@H]([Si](C)(C)c5ccc(OC)cc5)[C@H]4C)c4ccccc43)cc2)cc1`, the composite z-score turned out to be 0.757 in experiment [1]; 0.066 in experiment [2]; 0.385 in [3]; 0.0715 in experiment [4]; 0.35 in experiment [5]; 0.936 in [6]. Moreover, the composite z-score in experiment [8] was 1.11; in experiment [9], 1.1; in experiment [11], 0.353; in experiment [16] it was 0.675; in [17] it was -0.179; in experiment [18] it was 0.438. The composite z-score in experiment [19] is -0.0394; in experiment [20], 1.59. Also, the z-score was -0.266 in experiment [7]; 0.594 (inactive) in experiment [10]; -5.7 (inactive) in experiment [12]; -0.376 (inactive) in [13]; -0.533 (inactive) in experiment [14]; -0.0361 (inactive) in [15].
For `CC(C)c1ccc(NN2C(C(O)C3=C[C@H]4C[C@@H](C3)C4(C)C)C=CC3C(=O)N(c4ccccc4)C(=O)C32)cc1` (stereo not given in full), the composite z-score was 0.57 in experiment [1]; 1.07 in experiment [2]; 0.0505 in [3]; 0.953 in experiment [4]; 1.11 in experiment [5]; 0.248 in [6]. Further, the composite z-score in experiment [8] was 0.605; in experiment [9] it was 0.632; in [11], 0.747; in experiment [16], 1.56; in [17] it was 0.234; in experiment [18] it was 0.281. The composite z-score in experiment [19] is 0.562; in experiment [20], -0.0766. Also, the z-score in experiment [7] is -0.894; in [10] it was -1.77 (inactive); in experiment [12], -0.005 (inactive); in experiment [13] it was -0.335 (inactive); in experiment [14], 0.443 (inactive); in [15], 0.551 (inactive).
With `COC(=O)[C@H](Cc1ccccc1)N1CC(C)(OC)O[C@@H](Cc2ccccc2)[C@H]1/C=C/C1CC1` (stereo not given in full), the composite z-score was found to be 0.575 in [1]; 0.145 in [2]; 0.0639 in experiment [3]; 0.47 in experiment [4]; 0.0103 in experiment [5]; 0.0959 in experiment [6]. The composite z-score in experiment [8] is -0.14; in experiment [9], 0.808; in experiment [11], -0.0712; in experiment [16], 0.0404; in experiment [17] it was -0.0762; in experiment [18], 0.256. In addition, the results for the composite z-score in [19] and in [20] were 0.269 and 0.0034, respectively. Moreover, the z-score in experiment [7] was 0.385; in experiment [10], -0.138 (inactive); in experiment [12], -0.628 (inactive); in [13] it was 0.664 (inactive); in experiment [14], 4.13 (inactive); in experiment [15], 1.12 (inactive).
As to `CN(C)CCCCCCNC(=O)[C@@H]1C[C@@H]2C(=O)N[C@@H](CCCC[N+](C)(C)C)C(=O)N2[C@@H]1c1cccc(OCCO)c1`, the composite z-score in [1] was 2.34; in experiment [2] it was 0.13; in experiment [3] it was -0.159; in experiment [4] it was 0.104; in experiment [5] it was 0.704; in experiment [6], 0.645. In addition, the composite z-score in experiment [8] was -0.601; in [9], 0.853; in [11], 0.144; in experiment [16], -0.3; in [17], 0.0569; in experiment [18], 0.327. In addition, the composite z-score in experiment [19] is -0.284; in [20], -0.371. The z-score in experiment [7] is 0.417; in experiment [10], -2.44 (inactive); in experiment [12], -0.966 (inactive); in experiment [13], -0.217 (inactive); in [14], -0.805 (inactive); in experiment [15] it was -0.416 (inactive).
As to `COc1ccc([Si](C)(C)[C@H]2[C@H](CC(=O)N(CCO)Cc3ccccc3)O[C@@]3(C(=O)N(Cc4ccc(N5C(=O)c6cccc7cccc5c67)cc4)c4ccccc43)[C@@H]2C)cc1`, the composite z-score is 0.53 in [1]; 0.714 in [2]; 0.0253 in [3]; 0.624 in experiment [4]; 1.17 in experiment [5]; 1.06 in experiment [6]. For the same molecule, the composite z-score in experiment [8] is 1.2; in experiment [9] it was 0.59; in [11] it was 0.954; in [16], 0.555; in [17], 0.545; in experiment [18], -0.237. The composite z-score in experiment [19] was determined as 0.454; in experiment [20], 2.17. Besides, the z-score in experiment [7] is -0.701; in [10], -0.354 (inactive); in experiment [12] it was -4.47 (inactive); in [13] it was 0.278 (inactive); in experiment [14] it was 0.353 (inactive); in experiment [15], -0.429 (inactive).
